Inconclusive results are not listed. Calls of active or inactive are those of the source. Unless noted, calls follow the shape of the dose curve; as a rule, active = well fitted curve in the direction sought with a large enough effect; inconclusive = small, poorly fitted or top-dose-only effect, or another doubt; inactive = no such curve, though single readings can be large; an effect the other way counts as inactive or inconclusive.

In assay [1] the target is Cytochrome P450 3A4 (Homo sapiens) (UniProt P08684). Kind of assay: qHTS Assay for Inhibitors and Substrates of Cytochrome P450 3A4 (AID 884). Also: nearly all actives have a fitted effect of over 50% in size. Also: potency is read from the fitted curve at half-maximal effect. As to activity change, negative = inhibition: % is scaled to controls: 0 for no effect and ±100 for the full control effect. Summed up: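 20 nM human CYP3A4 with 25 uM Luciferin-PPXE (at KM) in 200 mM KPO4, preincubated 10 min with compound; NADPH regeneration started a 60 min RT reaction. Luciferin detected by luminescence, normalized to 57 uM ketoconazole as full inhibition.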

Assay [2] shares this target. In words: qHTS Assay for Activators of Cytochrome P450 3A4 (AID 885). Also: nearly all actives have a fitted effect of over 65% in size. Summed up:
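Steps: enzyme/substrate mix dispensed; compound added, 10 min RT; NADPH regeneration solution added, 60 min RT; luciferin detection buffer stops reaction; 20 min later luminescence measured.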

Assay [3] in a line: Confirmation and Secondary Assay for Modulators of Hemoglobin Beta Chain Splicing at IVS2 654 locus (AID 910).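 Also: HeLa cells stably carrying EGFP split by mutant beta-globin IVS2-654 intron; % of control where 0% means no effect.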 Summed up:
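HeLa cells stably expressing EGFP interrupted by β-globin IVS2-654 intron, seeded overnight in Opti-MEM/2% FCS, then treated 2 days at 37 °C. Restored splicing read as total peak GFP intensity per well by laser scanning cytometry (488 nm excitation, 500–520 nm emission); 500 nM antisense PNA as control.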

Assay [4] in a line: Confirmation and Secondary Assay for Modulators of Hemoglobin Beta Chain Splicing at IVS2 705 locus (AID 930).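 Also: HeLa cells stably expressing the EGFP-705 splicing reporter; % of control where 0% means no effect.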 Summed up: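 HeLa cells stably carrying EGFP interrupted by mutant beta-globin IVS2-705 intron (CMV-driven) were seeded at 500 cells/well, treated next day with compound for 2 days at 37C; corrected splicing restores EGFP, read as total peak GFP intensity per well.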

Assay [5] in a line: qHTS Assay for Lipid Storage Modulators (AID 1519; calls by dose curve; as to activity change, negative = inhibition: % is scaled to controls: 0 for no effect and ±100 for the full control effect). The conditions noted are these: Drosophila S3 cells, BODIPY lipid droplet/cell ratio, laser cytometry, cells loaded with oleic acid. Summed up: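 Cells seeded at 5,000 per well were treated with compounds over a concentration series and loaded with oleic acid (400 uM, as added). Lipid droplet fluorescence (488 nm excitation, 500-530 nm channel) was read by laser-scanning cytometry and normalized to 20 uM Triacsin C.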

Assay [6] addresses DNA dC->dU-editing enzyme APOBEC-3G (Homo sapiens) (UniProt Q9HC16). Kind of assay: qHTS for inhibitors of Vif-A3G interactions: Validation (AID 588379). Also: 0% is about no effect. In short, it runs like this:
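HeLa cells stably expressing Vif and A3G-eYFP, 700 cells/well, incubated overnight at 37 deg C, then exposed to compound overnight at 37 deg C. Inhibition of Vif-mediated degradation read as increased yellow fluorescence (Ex 488/Em 500-530) by laser-scanning cytometry.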

The mark [7] stands for this setting: measured here: cell count channel max response.
[8] abbreviates: measured here: lipid channel max response.

Sequence of DNA dC->dU-editing enzyme APOBEC-3G (Homo sapiens) (Q9HC16 whole entry, looked up): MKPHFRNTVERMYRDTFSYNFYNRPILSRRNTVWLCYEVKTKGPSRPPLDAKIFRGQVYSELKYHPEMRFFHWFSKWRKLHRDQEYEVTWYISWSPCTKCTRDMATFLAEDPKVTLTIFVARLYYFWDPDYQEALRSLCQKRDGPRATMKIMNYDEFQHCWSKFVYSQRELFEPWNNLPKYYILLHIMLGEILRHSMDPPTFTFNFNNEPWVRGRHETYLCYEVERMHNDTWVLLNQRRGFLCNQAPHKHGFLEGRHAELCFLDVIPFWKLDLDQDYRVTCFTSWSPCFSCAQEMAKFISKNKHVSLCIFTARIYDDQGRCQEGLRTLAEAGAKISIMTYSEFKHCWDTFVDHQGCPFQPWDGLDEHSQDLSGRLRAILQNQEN
Sequence of Cytochrome P450 3A4 (Homo sapiens) (P08684 whole entry, looked up): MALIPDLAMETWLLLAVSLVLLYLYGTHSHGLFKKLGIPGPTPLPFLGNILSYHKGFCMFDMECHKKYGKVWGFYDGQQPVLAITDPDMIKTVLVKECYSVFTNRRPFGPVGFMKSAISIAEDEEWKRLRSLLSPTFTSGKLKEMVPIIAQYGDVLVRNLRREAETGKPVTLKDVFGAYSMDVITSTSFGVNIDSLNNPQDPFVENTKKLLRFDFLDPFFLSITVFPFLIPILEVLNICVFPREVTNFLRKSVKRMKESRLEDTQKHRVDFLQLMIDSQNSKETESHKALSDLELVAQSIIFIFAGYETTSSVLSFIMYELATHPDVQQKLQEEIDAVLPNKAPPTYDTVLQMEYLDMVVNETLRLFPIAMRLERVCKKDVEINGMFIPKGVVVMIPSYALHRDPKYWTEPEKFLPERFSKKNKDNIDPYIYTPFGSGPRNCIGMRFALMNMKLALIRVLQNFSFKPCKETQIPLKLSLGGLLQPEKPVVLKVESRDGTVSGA

Regarding `S=C=NCc1ccccc1`, the Potency in assay [1] was 25.1 µM (active). Besides, the Potency entry in assay [2], in assay [3] and in assay [4] was “inactive” throughout. The activity change, negative = inhibition in assay [5] (at 57.5 µM (top of the series)) was 4.36% (inactive). Moreover, the max response is -6.33% in assay [5] (setting [7]) and 0.435% in assay [5] (setting [8]).

As for `COc1cc(CNC(=O)CCCC/C=C\C(C)C)ccc1O`, the Potency in assay [1] was 7.94 µM (active). Besides, the Potency result in assay [2] is “inactive”. In addition, the activity change, negative = inhibition in assay [5] (at 25.7 µM (top of the series)) is -6.95% (inactive). The results for the max response in assay [5] (setting [7]) and in assay [5] (setting [8]) were -15.8% and -21%, respectively.

In the case of `CC1=C2C3OC(=O)[C@H](C)[C@H]3CC[C@@]2(C)C=CC1=O` (stereo not given in full), in assay [2], the Potency result was “inactive”. In addition, the activity change, negative = inhibition in assay [5] (at 57.5 µM (top of the series)) was 2.8% (inactive). Further, the results for the max response in assay [5] (setting [7]) and in assay [5] (setting [8]) were 25.6% and 29.5%, respectively. In addition, the result in assay [6] was inactive.

Consider `CC1(C)C(O)CC(O)[C@]2(C)C1CC(O)[C@]1(C)C2CC[C@@]2(C)C(c3ccoc3)OC(=O)C3O[C@]312` (stereo not given in full), for which, in assay [1], the Potency was 12.6 µM (active). Besides, the Potency result in assay [2] and in assay [4] was “inactive” throughout. Further, the activity change, negative = inhibition in assay [5] (at 57.5 µM (top of the series)) was 0.703% (inactive). Moreover, the max response was 12.6% in assay [5] (setting [7]) and 16.1% in assay [5] (setting [8]).

In the case of `CNC(=O)O/N=C(/C)SC`, the Potency entry in assay [1], in assay [3] and in assay [4] was “inactive” in each case. Also, the activity change, negative = inhibition in assay [5] (at 57.5 µM (top of the series)) was 3.26% (inactive). The max response worked out at 16.3% in assay [5] (setting [7]) and 20.1% in assay [5] (setting [8]).

On to `C=C1C2CCC3[C@@](CC[C@@H]4C(C(=O)O)CC(OC5OC(CO)C(OS(=O)(=O)O)C(OS(=O)(=O)O)C5OC(=O)CC(C)C)C[C@]34C)(C2)C1O` (stereo not given in full), for which the Potency entry in assay [1], in assay [3] and in assay [4] was “inactive” in each case. The activity change, negative = inhibition in assay [5] (at 57.5 µM (top of the series)) is 1.97% (inactive). For the same molecule, the max response is -12% in assay [5] (setting [7]) and -7.92% in assay [5] (setting [8]).

Take `CC1(C)C(=O)C=C[C@@]2(C)C1=C(O)C(=O)[C@@]1(C)C2CC[C@@]2(C)C(c3ccoc3)C[C@H]3O[C@@]321` (stereo not given in full): the Potency in assay [1] is 0.501 µM (active). Besides, the Potency entry in assay [2], in assay [3] and in assay [4] was “inactive” throughout. Further, in assay [5] (at 57.5 µM (top of the series)), the activity change, negative = inhibition was 0.256% (inactive). Moreover, the max response in assay [5] (setting [7]) was 0.732%; in assay [5] (setting [8]), 3.61%.

Consider `CC1=CCCC2C1(C)CCC(C)C2(C)CC/C(C)=C/C[n+]1cn(C)c2c(N)ncnc21` (stereo not given), for which the Potency in assay [1] is 31.6 µM (active). Further, the Potency entry in assay [2], in assay [3] and in assay [4] was “inactive” in each case. In assay [5] (at 57.5 µM (top of the series)), the activity change, negative = inhibition was 6.88% (inactive). The max response in assay [5] (setting [7]) is 2.19%; in assay [5] (setting [8]) it was 13.1%.

Turning to `O=c1cccc2n1CC1CNCC2C1` (stereo not given), the Potency result in assay [2], in assay [3] and in assay [4] was “inactive” throughout. In addition, the activity change, negative = inhibition in assay [5] (at 57.5 µM (top of the series)) is 8.73% (inactive). Besides, the max response in assay [5] (setting [7]) was determined as 7.65%; in assay [5] (setting [8]) it was 18%. Also, in assay [6], the result was inactive.

For the molecule `Cc1cc(OC(=O)N2CCCCC2)c(C(C)C)cc1[N+](C)(C)C`, the Potency entry in assay [1], in assay [3] and in assay [4] was “inactive” each time. The activity change, negative = inhibition in assay [5] (at 57.5 µM (top of the series)) is 8.28% (inactive). In addition, the max response in assay [5] (setting [7]) worked out at 17.5%; in assay [5] (setting [8]) it was 31.1%.

Turning to `C#CCOS(=O)OC1CCCCC1Oc1ccc(C(C)(C)C)cc1` (stereo not given), the Potency entry in assay [1] and in assay [4] was “inactive” in each case. Further, the activity change, negative = inhibition in assay [5] (at 57.5 µM (top of the series)) was 5.08% (inactive). For the same molecule, the max response in assay [5] (setting [7]) worked out at 0.489%; in assay [5] (setting [8]), 8.3%.

For the molecule `O=C1NC(=O)C(=O)C(=O)N1`, the Potency entry in assay [1] and in assay [4] was “inactive” throughout. Moreover, the activity change, negative = inhibition in assay [5] (at 57.5 µM (top of the series)) is 2.7% (inactive). In addition, the max response in assay [5] (setting [7]) stood at 15%; in assay [5] (setting [8]), 19.9%.

Take `C=C1C2CC[C@@]3(C)C(c4ccoc4)OC(=O)C[C@@]13OC1CC(=O)C(C)(C)C(C(OC(C)=O)C(=O)OC)[C@@]12C` (stereo not given in full): in assay [1], the Potency is 1 µM (active). Further, the Potency entry in assay [2] was “inactive”. Besides, the activity change, negative = inhibition in assay [5] (at 57.5 µM (top of the series)) was 1.36% (inactive). Moreover, the max response was 4.29% in assay [5] (setting [7]) and 7.56% in assay [5] (setting [8]).

Take `C[C@@]12CCC3C(CCC4=CC(=O)CC[C@]43C)C1CCC2O` (stereo not given in full): the Potency result in assay [1] and in assay [4] was “inactive” in each case. The activity change, negative = inhibition in assay [5] (at 57.5 µM (top of the series)) is -1.38% (inactive). Also, the max response in assay [5] (setting [7]) came to 0.874%; in assay [5] (setting [8]), 1.24%.

With `CCN1C[C@@]2(COC)C3[C@@H](OC)C4[C@@H]1[C@@]3(C1C[C@@]3(O)[C@H](OC(=O)c5ccccc5)C1[C@]4(OC(C)=O)[C@@H](O)[C@@H]3OC)[C@@H](OC)C[C@H]2O` (stereo not given in full), the Potency entry in assay [2] is “inactive”. Also, in assay [5] (at 57.5 µM (top of the series)), the activity change, negative = inhibition is 0.0984% (inactive). Besides, the max response in assay [5] (setting [7]) was -8.1%; in assay [5] (setting [8]) it was -8.3%. The result in assay [6] was inactive.

Take `COc1cc2c(cc1OC)C(C)NCC2` (stereo not given): the Potency result in assay [1], in assay [3] and in assay [4] was “inactive” in each case. For the same molecule, in assay [5] (at 57.5 µM (top of the series)), the activity change, negative = inhibition was 4.92% (inactive). The figures for the max response in assay [5] (setting [7]) and in assay [5] (setting [8]) were 20% and 26%, respectively. Also, the molecule was called inactive in assay [6].

As for `COc1cc2c(cc1O)CCNC2C` (stereo not given), in assay [1], the Potency entry is “inactive”. The activity change, negative = inhibition in assay [5] (at 57.5 µM (top of the series)) is 6.98% (inactive). In addition, the max response in assay [5] (setting [7]) amounted to 8.33%; in assay [5] (setting [8]) it was 17.5%.

For `C=C1C([C@@]2(C)C(OC(C)=O)CC(=O)O[C@@](C)(COC(C)=O)C2CC(=O)OC)C(OC=O)C(OC(=O)C(OC(C)=O)C(C)CC)[C@]2(C)C(c3ccoc3)CC(=O)C12O` (stereo not given in full), the Potency in assay [1] is 12.6 µM (active). Further, the Potency entry in assay [2], in assay [3] and in assay [4] was “inactive” in each case. Moreover, the activity change, negative = inhibition in assay [5] (at 57.5 µM (top of the series)) is -5.86% (inactive). Further, the values for the max response in assay [5] (setting [7]) and in assay [5] (setting [8]) were 19% and 13.8%, respectively.
